Peg3 promoter: reduces Peg3 promoter-driven luciferase expression in HeLa; inhibition, % at 20 µM; HeLa PEG-Prom luciferase reporter, luminescence, overnight; AID 588405; 1.7% of 360,000 active;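 active = inhibition of at least 50% at 20 µM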
HIF-2a block: blocks HIF-2a reporter activity. 786-0 RCC cells HIF-2a reporter, luciferase luminescence, overnight. inhibition, % at 18.8 µM. 0.72% of 360,000 active. AID 624352;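 active = inhibition of the luminescence signal of 40% or more relative to plate controls, in a single-dose primary screen at 18.75 µM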
TRAIL sens C8: caspase-8 TRAIL sensitization; inhibition (viability loss, TRAIL sensitization), % at 10 µM; AID 624354; 1% of 360,000 active; NB7+C8 cells + TRAIL, ATPlite viability luminescence;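 active = compounds causing at least 50% loss of cell viability in the single-dose screen, relative to plate controls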
PPC-1+TRAIL kill: compounds killing PPC-1 cancer cells with TRAIL present (potentiator screen, no TRAIL-free arm) | PPC-1 cells + TRAIL, ATPLite viability luminescence | cell killing (% activity), % at 4 µM or 5 µM | 0.41% of 220,000 active;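 active = cell killing above 50% in the first pass at 4 µM, then a duplicate retest at 5 µM averaging 50% or more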;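 also: plate controls were cells with TRAIL plus DMSO for no effect and medium-only wells lacking cells for full effect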
KKLEB cytotox: counter-screen for CF NF-kB inhibitors: cytotoxicity; KKLEB CF airway cells viability, ATPlite luminescence, overnight; hits give low values; cells stimulated with P. aeruginosa culture filtrate; 0.36% of 360,000 active; AID 602141; activity change (cytotoxicity), % at 5 µM;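 active = corrected activity change at or below -50% at 5 µM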
CF NFkB inh: cystic fibrosis NF-kB activation inhibition. inhibition, % at 5 µM. KKLEB NF-kB-GFP reporter, PAF-induced, GFP fluorescence overnight. 0.86% of 360,000 active;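 active = at least 50% inhibition at 5 µM, scaled per plate between neutral and stimulator controls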;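 also: PAF is a Pseudomonas aeruginosa culture filtrate used as stimulus; plate controls were PAF-stimulated DMSO wells for no effect and unstimulated DMSO wells for full effect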
Mdm2 MdmX conf: Mdm2/MdmX (human) interaction inhibition, confirmed; inhibition, % at 8 µM; shares compounds with HIF-2a block; SaOS-2 split-luciferase Mdm2/MdmX complementation, luminescence; 99% of 740 active; AID 504601;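 active = mean inhibition of the luminescence signal across two replicates at or above 26 percent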
Target sequence (O15151 whole entry, looked up): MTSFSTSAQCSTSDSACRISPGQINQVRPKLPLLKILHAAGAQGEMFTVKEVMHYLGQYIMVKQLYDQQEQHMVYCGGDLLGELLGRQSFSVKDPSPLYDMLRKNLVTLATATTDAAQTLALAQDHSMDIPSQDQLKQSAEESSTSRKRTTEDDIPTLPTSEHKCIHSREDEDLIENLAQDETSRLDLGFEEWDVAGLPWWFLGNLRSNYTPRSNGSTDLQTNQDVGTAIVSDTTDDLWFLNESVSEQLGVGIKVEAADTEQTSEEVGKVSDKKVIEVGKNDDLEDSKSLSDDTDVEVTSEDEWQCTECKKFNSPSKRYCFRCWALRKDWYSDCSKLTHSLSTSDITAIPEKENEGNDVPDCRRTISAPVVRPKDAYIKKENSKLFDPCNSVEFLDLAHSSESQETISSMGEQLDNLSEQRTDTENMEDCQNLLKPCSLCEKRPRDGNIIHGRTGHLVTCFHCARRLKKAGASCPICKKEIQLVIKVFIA
Target sequence (Q00987 whole entry, looked up): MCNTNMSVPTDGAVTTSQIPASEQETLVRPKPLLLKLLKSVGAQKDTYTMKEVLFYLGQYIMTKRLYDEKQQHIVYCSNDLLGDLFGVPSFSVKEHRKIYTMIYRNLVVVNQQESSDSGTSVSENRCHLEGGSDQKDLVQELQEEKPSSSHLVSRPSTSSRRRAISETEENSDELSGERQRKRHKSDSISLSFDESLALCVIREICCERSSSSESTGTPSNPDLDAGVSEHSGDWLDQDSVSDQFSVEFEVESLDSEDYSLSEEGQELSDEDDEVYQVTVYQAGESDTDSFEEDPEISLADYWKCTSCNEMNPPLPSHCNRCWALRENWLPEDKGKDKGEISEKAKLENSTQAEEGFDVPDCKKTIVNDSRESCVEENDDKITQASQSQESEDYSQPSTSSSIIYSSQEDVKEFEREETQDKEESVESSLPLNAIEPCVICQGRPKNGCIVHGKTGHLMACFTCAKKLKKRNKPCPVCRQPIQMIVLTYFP
HIF-2a conf: HIF-2a inhibition, single concentration confirmation. shares compounds with HIF-2a block. AID 651580. 56% of 1,800 active. 786-0 RCC cells, HIF-2a luciferase reporter luminescence, overnight. inhibition, % at 18.8 µM;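 active = mean inhibition across four replicates of at least 40 percent at the single tested concentration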
HIF-1a counter: HIF-1a inhibition counter-screen for HIF-2a hits; shares compounds with HIF-2a block; MiaPaCa-2 HIF-1a luciferase reporter, desferoxamine, overnight; inhibition, % at 18.8 µM; 72% of 1,800 active; AID 651589;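 active = mean inhibition of the reporter signal across four replicates at the single tested dose of 50% or more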
The depositor's hits bear a star. Sampled rows, rich in hits. Any-hit rate of the full collection: about 3.1%.

Results for CCOC(=O)Cn1cc(/C=C/[N+](=O)[O-])c2ccccc21 ?
Peg3 promoter: 40.0; HIF-2a block: 76.7*; TRAIL sens C8: -8.8; PPC-1+TRAIL kill: -16.1; KKLEB cytotox: -1.7; CF NFkB inh: -5.1; HIF-2a conf: 60.1*; HIF-1a counter: 21.5

What do the screens show for `Cc1ccc(C(=O)N/C(=C\c2ccc(-c3ccc(Br)cc3)o2)C(=O)NCCCN(C)C)cc1`?
Peg3 promoter: 109.0*; HIF-2a block: 33.2; TRAIL sens C8: 2.3; PPC-1+TRAIL kill: 13.5; KKLEB cytotox: -19.3; CF NFkB inh: 14.8; Mdm2 MdmX conf: 103.2*

How did CCCn1c(SCC(=O)N2CCc3ccccc3C2)nc(O)cc1=O do in these assays?
Peg3 promoter: -0.4; HIF-2a block: 10.1; TRAIL sens C8: -3.0; KKLEB cytotox: -4.5; CF NFkB inh: 3.2

How did COc1cccc(C(=O)/C=C/Nc2ccc(NC(C)=O)cc2)c1 do in these assays?
Peg3 promoter: -221.8; HIF-2a block: -158.9; TRAIL sens C8: 4.5; PPC-1+TRAIL kill: -5.4; KKLEB cytotox: 3.6; CF NFkB inh: -0.5

Results for CCOc1cc(/C=N/Nc2cccc(C(=O)O)c2)ccc1OC(=O)c1ccccc1 ?
Peg3 promoter: 65.0*; HIF-2a block: 87.4*; TRAIL sens C8: 7.0; PPC-1+TRAIL kill: 16.3; KKLEB cytotox: 9.7; CF NFkB inh: -12.8; HIF-2a conf: 90.4*; HIF-1a counter: -32.9

Results for O=C(COC(=O)CCSc1ccc(Cl)cc1)NCc1ccccc1 ?
Peg3 promoter: -5.2; HIF-2a block: 3.8; TRAIL sens C8: -6.1; PPC-1+TRAIL kill: 5.0; KKLEB cytotox: -4.3; CF NFkB inh: 11.4

Results for CCN1CCN(c2ccc(S(=O)(=O)N3CCCCC3)cc2NC(=O)/C=C/c2ccc([N+](=O)[O-])cc2)CC1 ?
Peg3 promoter: 76.0*; HIF-2a block: 87.0*; TRAIL sens C8: 26.2; KKLEB cytotox: -20.2; CF NFkB inh: -25.9; HIF-2a conf: -16.6; HIF-1a counter: 100.8*

What do the screens show for `COc1cccc(C2c3c(-c4cc(Cl)c(C)cc4O)n[nH]c3C(=O)N2Cc2cccnc2)c1` (configuration not stated)?
Peg3 promoter: 25.0; HIF-2a block: 30.5; TRAIL sens C8: -10.6; PPC-1+TRAIL kill: 10.8; KKLEB cytotox: 10.3; CF NFkB inh: -10.0

Results for C=CCN(CC=C)S(=O)(=O)c1ccc(NC(=S)NC(=O)C2CC2)cc1 ?
Peg3 promoter: 34.0; HIF-2a block: 16.8; TRAIL sens C8: 6.9; KKLEB cytotox: 6.9; CF NFkB inh: 24.9

How did N#CC1=C(N)Oc2cc(O)ccc2C1c1ccc(Br)s1 (configuration not stated) do in these assays?
Peg3 promoter: 7.7; HIF-2a block: 18.2; TRAIL sens C8: -2.5; KKLEB cytotox: 9.6; CF NFkB inh: 11.2

How did CCCCC[C@H](C)N1C[C@H](COCc2ccccc2)Oc2cc(N3CC[C@@H](N(C)C)C3)ccc2S1(=O)=O do in these assays?
HIF-2a block: 2.7; TRAIL sens C8: 28.0

Results for Cn1c(/C=C/c2ccc(Br)cc2)c([N+](=O)[O-])c(=O)n(C)c1=O ?
Peg3 promoter: 61.6*; HIF-2a block: 92.0*; TRAIL sens C8: 7.5; KKLEB cytotox: 29.1; CF NFkB inh: 31.6; HIF-2a conf: 55.3*; HIF-1a counter: 96.1*

Results for COc1cc(/C=C/C(=O)c2ccc3c(c2)OCCO3)cc(Br)c1OCC(=O)N(C)C ?
Peg3 promoter: 107.0*; HIF-2a block: 93.2*; TRAIL sens C8: 40.4; KKLEB cytotox: -0.5; CF NFkB inh: 3.6; Mdm2 MdmX conf: 101.5*; HIF-2a conf: 91.5*; HIF-1a counter: 101.8*

How did COc1cc(/C=N\NC(=O)c2ccc(-c3ccccc3)cc2)cc(OC)c1O do in these assays?
Peg3 promoter: -60.3; HIF-2a block: -44.6; TRAIL sens C8: 5.4; KKLEB cytotox: 16.5; CF NFkB inh: -29.4
